A selection: hits, their analogues and other compounds. The true share with any hit is near 1.7%.
Fam108B counter – blocks mouse Fam108B hydrolase in RBBP9 counter-screen; recombinant Fam108B, FP-Rh probe fluorescence polarization; inhibition, % at 9.51 µM; 300,000 tested, 0.33% active; AID 1947;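 active = inhibition above the screen mean inhibition plus 3 SD, computed separately per campaign, cut at about 18% in these data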;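 also: inhibitors lower polarization as less probe binds the enzyme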
PAD4 inh – inhibitors of human PAD4. Q9UM07. recombinant PAD4, RCA probe fluorescence polarization. inhibition, % at 6.36 µM. 330,000 tested, 0.41% active. AID 485272;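 active = percent inhibition above a cutoff equal to the mean of all tested compounds plus 3 SD, cut at about 15% in these data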;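 also: 0% = PAD4 with RCA probe and DMSO and 100% = probe without PAD4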
GSTO1 inh – GSTO1 inhibition, counter-screen for RBBP9 inhibitors. P78417. recombinant GSTO1, activity-based probe fluorescence polarization. inhibition, % at 5.96 µM. 300,000 tested, 1.1% active;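 active = inhibition above the campaign mean inhibition plus 3 SD, cut at about 35% in these data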;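 also: 0% = GSTO1-1 with DMSO and 100% = wells lacking GSTO1-1 enzyme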
Target sequence (P78417 whole entry, looked up): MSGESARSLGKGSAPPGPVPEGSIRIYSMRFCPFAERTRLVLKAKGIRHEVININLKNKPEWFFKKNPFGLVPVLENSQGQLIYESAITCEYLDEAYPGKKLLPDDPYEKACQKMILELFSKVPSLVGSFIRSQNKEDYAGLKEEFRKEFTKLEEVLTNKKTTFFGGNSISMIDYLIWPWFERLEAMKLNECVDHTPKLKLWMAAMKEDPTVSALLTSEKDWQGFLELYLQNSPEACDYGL
LYPLA1 inh – counter-screen for PME1 inhibitors: inhibitors of human LYPLA1. O75608. inhibition, % at 5.9 µM. 320,000 tested, 0.16% active. recombinant LYPLA1, FP-Rh probe fluorescence polarization;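 active = inhibition above the mean of all tested compounds plus 3 SD, set per campaign, cut at about 14% in these data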;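 also: inhibitors block serine hydrolase probe labeling of LYPLA1 so polarization falls; 0% = enzyme with DMSO and 100% = wells lacking LYPLA1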
PME-1 primary – blocks human protein phosphatase methylesterase 1; inhibition, % at 5.9 µM; recombinant PME-1, FP-Rh probe fluorescence polarization; AID 2130; Q9Y570; 320,000 tested, 0.53% active;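 active = inhibition above the campaign mean of all compounds plus 3 SD, cut at about 26% in these data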;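 also: competitive labeling of PME-1 active site by serine hydrolase directed probe; 0% = PME-1 with DMSO and 100% = wells lacking PME-1 enzyme; inhibitors block probe labeling so polarization falls and inhibition rises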
LYPLA2 counter – LYPLA2 (human) inhibition in PME1 counter-screen; O95372; recombinant LYPLA2, FP-Rh probe fluorescence polarization; inhibition, % at 5.9 µM; 320,000 tested, 0.38% active; AID 2177;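 active = inhibition above the screen-wide mean plus 3 SD, limit set per campaign, cut at about 26% in these data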;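 also: 0% = LYPLA2 with DMSO and 100% = wells lacking LYPLA2 enzyme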
Target sequence (O95372 whole entry, looked up): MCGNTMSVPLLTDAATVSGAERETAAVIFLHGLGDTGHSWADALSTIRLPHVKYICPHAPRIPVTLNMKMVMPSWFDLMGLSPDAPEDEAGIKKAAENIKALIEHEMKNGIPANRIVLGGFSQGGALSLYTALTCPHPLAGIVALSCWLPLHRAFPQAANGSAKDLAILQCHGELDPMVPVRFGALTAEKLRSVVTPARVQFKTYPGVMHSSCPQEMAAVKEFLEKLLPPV
GSTO1 inh conf – confirmation of human GSTO1 inhibitors; shares compounds with GSTO1 inh; 2,400 tested, 54% active; inhibition, % at 5.96 µM; recombinant GSTO1, probe fluorescence polarization;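 active = inhibition above the primary screen's cutoff, its mean inhibition plus 3 SD, cut at about 35% in these data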;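 also: loss of polarization as inhibitors block binding of rhodamine sulfonate ester activity probe; 0% = GSTO1 with DMSO and 100% = wells lacking GSTO1 enzyme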
LYPLA1 conf – counter-screen for PME1 inhibitors: confirmation of human LYPLA1 inhibitors; shares compounds with LYPLA1 inh; recombinant LYPLA1, FP-Rh probe fluorescence polarization; inhibition, % at 5.9 µM; 480 tested, 69% active;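 active = mean inhibition across replicates above the hit cutoff set in the primary screen, cut at about 15% in these data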;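 also: loss of FP-Rh probe labeling of LYPLA1 seen as lower polarization; 0% = LYPLA1 with DMSO and 100% = wells lacking LYPLA1 enzyme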
LYPLA2 conf – counter-screen for PME1 inhibitors: confirmation of human LYPLA2 inhibitors; shares compounds with LYPLA2 counter; recombinant LYPLA2, FP-Rh probe fluorescence polarization; inhibition, % at 5.9 µM; 1,100 tested, 72% active; AID 2232;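 active = mean inhibition across replicates above the hit cutoff set in the primary screen, cut at about 26% in these data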;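 also: blocked labeling of the enzyme by serine hydrolase FP-Rh probe lowers polarization; 0% = enzyme with DMSO and 100% = wells lacking LYPLA2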
PAD4 FP conf – PAD4 (human) inhibition, confirmed | shares compounds with PAD4 inh | recombinant PAD4, RCA probe fluorescence polarization | inhibition, % at 6.36 µM | 1,200 tested, 28% active | AID 488796;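 active = mean inhibition across replicates above the hit cutoff set by the earlier primary screen, cut at about 15% in these data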;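 also: inhibitors block active-site labeling by the probe so polarization falls; 0% = PAD4 with probe and DMSO and 100% = probe without PAD4 enzyme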
The depositor's hits bear a star; nt = not tested or not shown.

SMILES	Fam108B counter	PAD4 inh	GSTO1 inh	LYPLA1 inh	PME-1 primary	LYPLA2 counter	GSTO1 inh conf	PAD4 FP conf	others
O=C(NC1CCCC1)c1ccc2nc(-c3ccco3)c(-c3ccco3)nc2c1	18	7	63*	-12	10	-9	38*	nt
CC(C(=O)NCc1ccc(Cl)cc1)n1cccc1C(=O)c1ccccc1 (centres undefined)	-3	0	-11	-1	-6	-2	nt	nt
C[C@H]1CN([C@@H](C)CO)C(=O)Cc2cc(NS(=O)(=O)c3ccc(Cl)cc3)ccc2O[C@@H]1CN(C)C(=O)Nc1cccc2ccccc12	nt	0	nt	nt	nt	nt	nt	nt
COCCn1c(N)c(Sc2ccc(C)cc2)c(=O)[nH]c1=O	-3	-1	-1	6	-5	16	nt	nt
COc1cccc(C(=O)NC(=S)NCc2ccco2)c1	1	-2	-1	-4	-2	-8	nt	nt
COc1ccc(NC(=O)c2cnc(SC)nc2C)c(OC)c1	1	-5	5	4	-2	1	nt	nt
CC(=O)N(Cc1ccc(F)cc1)c1cccc(C)c1C	1	1	1	-4	4	0	nt	nt
O=C(O)c1ccc(NC2=C(n3nnc4ccccc43)C(=O)c3ccccc3C2=O)cc1	7	17*	53*	2	3	3	61*	3
COc1ccc(-n2[nH]c(C)cc2=O)cc1	0	64*	59*	4	7	-6	13	3
O=C(O)CCC1(c2ccccc2)NC(=O)NC1=O (centres undefined)	3	-1	14	1	-2	3	nt	nt
COC(=O)CCC(=O)OC1(C)C(=O)C=C2C=C(C3CC3)N(C3CC3)C=C2C1=O (centres undefined)	1	25*	52*	5	5	5	20	-5
CC(=O)N1CCc2cc(S(=O)(=O)CCC(=O)N3CCN(c4cc(C)ccc4C)CC3)ccc21	-1	-3	-15	4	-1	-4	nt	nt
O=C(COc1ccc2ccccc2c1)Nc1cccc(C(=O)Nc2ccccc2C(=O)O)c1	-20	-8	-76	-20	-80	-31	nt	nt
COc1cc(/C=N/NS(=O)(=O)c2ccc(C(C)(C)C)cc2)cc([N+](=O)[O-])c1O	2	-1	50*	-1	3	1	64*	nt
Cc1c(O)ccc2cc(S(=O)(=O)c3ccccc3)c(=O)oc12	0	0	1	-5	0	-9	nt	nt
O=C(COC(=O)c1ccc([N+](=O)[O-])s1)Nc1ccccc1	10	33*	65*	0	-6	3	13	4
C=CCOCCn1[nH]c2ccccc2c1=O	-3	0	6	-1	-1	-3	nt	nt
COc1cccc(C(c2c(C)[nH]n(-c3ccccc3)c2=O)c2c(C)[nH]n(-c3ccccc3)c2=O)c1O	4	64*	65*	0	-1	3	38*	-3
COc1ccc(OC)c(NC(=O)Nc2ccc(O)c3ccccc23)c1	6	23*	61*	-11	13	-3	-7	1
CCC(=O)Nc1c(C#N)c2nc3ccccc3nc2n1-c1ccccc1C	-1	0	24	-4	-3	-6	nt	nt
CC(=O)Oc1ccc(/C=C2/C(=O)N(c3ccccc3)N=C2C)cc1	7	54*	52*	3	3	4	14	0
CCCCn1c(NC(=O)CC)c(C#N)c2nc3ccccc3nc21	-3	-4	8	-1	2	-3	nt	nt
CC1=NN(c2ccccc2)C(=O)C1	-2	45*	72*	1	0	-2	10	-3
O=C1COc2ccc(C(=O)COC(=O)c3ccccc3[N+](=O)[O-])cc2N1	3	0	7	-2	2	16	nt	nt
O=C(Nc1ccccc1)Nc1ccc(O)c2ccccc12	11	24*	47*	-13	16	-8	38*	-11
SMILES	Fam108B counter	PAD4 inh	GSTO1 inh	LYPLA1 inh	PME-1 primary	LYPLA2 counter	GSTO1 inh conf	PAD4 FP conf	others
COC(=O)CCC(=O)OC1(C)C(=O)C2=CN(Cc3ccco3)C(c3ccc(OC)cc3)=CC2=C(Br)C1=O (centres undefined)	6	-18	6	-9	0	-8	nt	nt
O=C(N/N=C/c1sc(N2CCOCC2)nc1-c1ccccc1)c1ccccc1Cl	5	-2	4	1	0	5	nt	nt
CCN(CC)c1ccc(N=Cc2c(C)[nH]c3ccccc23)cc1	4	25*	56*	-2	7	-4	5	3
CCOC(=O)c1sc(N(Cc2ccccc2)C(=O)CCl)nc1C	7	5	84*	-7	-6	0	92*	nt
COCCn1c(COC)nc2ccccc21	7	2	2	-2	3	-4	nt	nt
O=C(Cc1cccc2ccccc12)Nc1ccc(N2CCOCC2)cc1	-4	-8	8	-1	1	-4	nt	nt
COc1ccc(OC)c(N)c1	9	38*	46*	11	15	23	14	-4
CCN(C(=O)C(C)N1C(=O)/C(=C/c2ccco2)SC1=S)C1CCS(=O)(=O)C1 (centres undefined)	1	-1	31	-6	-17	-13	nt	nt
Cc1[nH][nH]c(=O)c1C(c1c(C)[nH][nH]c1=O)c1cn(Cc2ccc(F)cc2)c2ccccc12	8	24*	56*	3	16	6	14	-17
CN1CCC(NC(=O)c2cccc(Oc3ccccc3)c2)CC1	3	-2	63*	4	3	2	6	nt
CC1=NN(Cc2ccccc2)C(=O)C1	1	71*	57*	-1	-12	-7	6	-5
COc1ccc(NC(=O)Nc2ccc(O)c3ccccc23)cc1	11	23*	65*	-7	14	1	6	-2
OCC[C@@H]1C[C@@H](O)[C@H](O)[C@@]2(CCc3ccccc3CO2)O1	1	-1	8	1	2	4	nt	nt
